How the values were obtained:
Assay in all cases: growth inhibition (% activity, log2 RLU normalised to DMSO / staurosporine); higher = more growth inhibition
Conditions in all cases: 33 µM
DIPGX29 = system: DIPGX29 (H3.3 K27M diffuse intrinsic pontine glioma line)
Method in brief: (§1)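 Cells (pHGG lines and H9-derived neural stem cells) were plated on Geltrex-coated 384-well plates and exposed to approved drugs at a single final concentration of about 33 μM, in triplicate, for 7 days at 37 °C, 5% CO2. Log2-transformed CellTiter-Glo luminescence was normalised per plate to % activity between solvent and positive control wells, and the growth-inhibition value is the median over replicates.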

DIPGX37 = system: DIPGX37 (H3.3 K27M diffuse intrinsic pontine glioma line)
Method in brief: as §1

DIPGX7 = system: DIPGX7 (H3.3 K27M diffuse intrinsic pontine glioma line)
Method in brief: as §1

DIPGX9 = system: DIPGX9 (diffuse intrinsic pontine glioma line)
Method in brief: as §1

HGGX39 = system: HGGX39 (paediatric high-grade glioma line)
Method in brief: as §1

HGGX6 = system: HGGX6 (H3.3 G34R paediatric high-grade glioma line)
Method in brief: as §1

HNSC = system: HNSC
Method in brief: as §1

SUDIPGIV = system: SUDIPGIV (diffuse intrinsic pontine glioma line)
Method in brief: as §1

SUDIPGVI = system: SUDIPGVI (diffuse intrinsic pontine glioma line)
Method in brief: as §1

SUDIPGXIII = system: SUDIPGXIII (diffuse intrinsic pontine glioma line)
Method in brief: as §1

Row | Structure (SMILES) | growth inhibition (DIPGX29) | growth inhibition (DIPGX37) | growth inhibition (DIPGX7) | growth inhibition (DIPGX9) | growth inhibition (HGGX39) | growth inhibition (HGGX6) | growth inhibition (HNSC) | growth inhibition (SUDIPGIV) | growth inhibition (SUDIPGVI) | growth inhibition (SUDIPGXIII)
1 | CO[C@@]1(NC(=O)C(C(=O)O)c2ccc(O)cc2)C(=O)N2C(C(=O)O)=C(CSc3nnnn3C)CO[C@@H]21 (stereo not given in full) | -1.75% | -0.992% | -0.554% | -0.636% | -0.0428% | 0.31% | -3.08% | -1.1% | 0.787% | -4.5%
2 | C[C@@H](Oc1cc(-c2cnn(C3CCNCC3)c2)cnc1N)c1c(Cl)ccc(F)c1Cl | 26.5% | 7.08% | 9.03% | 10.8% | 16.1% | 13.5% | 54.5% | 6.53% | 17.5% | 1.64%
3 | O=C1CCc2ccc(OCCCCN3CCN(c4cccc(Cl)c4Cl)CC3)cc2N1 | 4.57% | 3.86% | 4.16% | 4.55% | 5.69% | 3.13% | 22% | 4.8% | 4.51% | 14.8%
4 | C[C@H]1O[C@H](O[C@H]2[C@H](O)[C@@H](O)[C@@H](O[C@H]3[C@H](O)[C@@H](O)C(O)O[C@@H]3CO)O[C@@H]2CO)[C@H](O)[C@@H](O)[C@@H]1N[C@H]1C=C(CO)[C@@H](O)[C@H](O)[C@H]1O (stereo not given in full) | -1.13% | -1.58% | -0.631% | -1.81% | -1.75% | -0.366% | -2.81% | -2.71% | -0.59% | -0.463%
5 | COc1ccc(-c2nc3ccc(C4=NNC(=O)CC4C)cc3[nH]2)cc1 (stereo not given) | 0.372% | 2.28% | 1.98% | 1.28% | 3.99% | 2.72% | 3% | 5.46% | -4.45% | 0.884%
6 | CCC1(c2ccccc2)C(=O)NCNC1=O | -1.25% | 0.454% | 0.246% | -0.432% | 2.69% | -0.575% | 3.35% | -1.41% | 0.425% | 0.0763%
7 | CN(C)C/C=C/C(=O)Nc1cc2c(Nc3ccc(F)c(Cl)c3)ncnc2cc1O[C@H]1CCOC1 | 21.1% | 8.76% | 29.6% | 14.3% | 11.5% | 47.5% | 59.4% | 10.9% | -0.744% | 0.97%
8 | N=C(N)c1ccc(OCCCCCOc2ccc(C(=N)N)cc2)cc1 | 12.3% | -2.71% | 16.9% | 13.9% | 42.9% | 20.2% | 43.6% | 45% | 44.2% | 16.5%
9 | CO[C@H]1C[C@@H]2CC[C@@H](C)[C@@](O)(O2)C(=O)C(=O)N2CCCC[C@H]2C(=O)O[C@H]([C@H](C)C[C@@H]2CC[C@@H](O)[C@H](OC)C2)CC(=O)[C@H](C)/C=C(\C)[C@@H](O)[C@@H](OC)C(=O)[C@H](C)C[C@H](C)/C=C/C=C/C=C/1C | 6.5% | 0.955% | 6.15% | 16.4% | 10.5% | 10.3% | 10.4% | 4.5% | 6.53% | 0.792%
10 | CCOC(=O)c1c(C)n(C)c2ccc(O)cc12 | 0.475% | 0.373% | 0.137% | -1.16% | 1.77% | 1.27% | -0.219% | 0.902% | -0.0936% | -1.54%
11 | CC(=O)N[C@@H](CS)C(=O)O | -0.541% | 1.66% | 0.31% | -0.364% | -0.994% | -2.9% | 1.29% | 0.64% | 0.65% | 0.374%
12 | N#C[C@@H]1CCCN1C(=O)CNC12CC3CC(CC(O)(C3)C1)C2 | -0.11% | -0.458% | -0.508% | -1% | 0.579% | -2.32% | 14.2% | 0.0993% | -3.27% | -3.49%
13 | CC(=O)OCC(CCn1cnc2cnc(N)nc21)COC(C)=O | -2.6% | -4.6% | -0.979% | -2.76% | -5.59% | -3.73% | 33.5% | -3.45% | -13% | 2.17%
14 | COc1cc2ncnc(Nc3ccc(F)c(Cl)c3)c2cc1OCCCN1CCOCC1 | 3.09% | -0.0268% | 1.03% | -0.279% | 1.46% | 4.13% | -1.23% | -5.34% | -6.03% | 0.759%
15 | O=C(O)c1ccc(NC(=O)[C@H](Cc2ccc(O)cc2)NC(=O)c2ccccc2)cc1 | -3.5% | -1.5% | -2.53% | -1.13% | -2.55% | -0.845% | -2.41% | -2.35% | 0.761% | -0.558%
16 | COC(=O)C1=C(C)NC(C)=C(C(=O)OCC(C)C)C1c1ccccc1[N+](=O)[O-] (stereo not given) | 1.94% | 1.14% | 0.789% | 2.65% | 5% | 3.46% | 5.72% | 0.591% | 3.16% | 2.06%
17 | O=C1O[C@H]([C@@H](O)CO)C(O)=C1O | -0.099% | 2.39% | 0.0255% | -1.21% | 1.99% | -2.25% | 2.06% | 0.144% | -0.209% | -0.259%
18 | O=C(Oc1ccccc1C(=O)O)c1ccccc1O | -4.53% | -1.4% | 0.584% | -2.94% | -1.64% | -6.45% | 9.98% | -3.17% | -8.34% | -0.246%
19 | COC(=O)Nc1nc2cc(C(=O)c3ccc(F)cc3)ccc2[nH]1 | 5.17% | 7.48% | 3.54% | 6.48% | -0.271% | 3.94% | 63.6% | -1.42% | 0.822% | 5.19%
20 | CCOc1ccccc1OC(c1ccccc1)C1CNCCO1 (stereo not given) | 0.58% | 2.23% | -0.477% | 1.96% | 0.0675% | 0.362% | -1.38% | -0.307% | -0.0566% | 0.138%

Row | Structure (SMILES) | growth inhibition (DIPGX29) | growth inhibition (DIPGX37) | growth inhibition (DIPGX7) | growth inhibition (DIPGX9) | growth inhibition (HGGX39) | growth inhibition (HGGX6) | growth inhibition (HNSC) | growth inhibition (SUDIPGIV) | growth inhibition (SUDIPGVI) | growth inhibition (SUDIPGXIII)
21 | COc1cc(Cc2cnc(N)nc2N)cc(OC)c1OC | 1.94% | 3.36% | 1.59% | 1.97% | 3.59% | 2.4% | 0.59% | 2.24% | 2.5% | -1.4%
22 | Cc1cnc(NC(=O)C2=C(O)c3ccccc3S(=O)(=O)N2C)s1 | -1.57% | 2.24% | -0.44% | -0.195% | -0.277% | -2.36% | 0.475% | -3.44% | 1.38% | -0.269%
23 | CCCc1cc(C(N)=S)ccn1 | -2.06% | -0.994% | -2.65% | -1.15% | -0.973% | 0.551% | -2.9% | -2.46% | -0.254% | 0.671%
24 | CC(=O)NC[C@H]1CN(c2ccc(N3CCOCC3)c(F)c2)C(=O)O1 | 0.341% | -2.02% | 0.521% | 1.07% | 3.34% | 1.89% | 6.16% | 4.69% | 1.21% | 1.55%
25 | COC(=O)N/N=C/c1c[n+]([O-])c2ccccc2[n+]1[O-] | 2.48% | 4.18% | 1.83% | 0.689% | 2.31% | 0.191% | 4.92% | 3% | 5.18% | -3.09%
26 | CC(=O)O[C@@]12CO[C@@H]1C[C@H](O)[C@@]1(C)C(=O)[C@H](O)C3=C(C)[C@@H](OC(=O)[C@H](O)[C@@H](NC(=O)OC(C)(C)C)c4ccccc4)C[C@@](O)([C@@H](OC(=O)c4ccccc4)[C@H]21)C3(C)C | 8.91% | 8.27% | 8.76% | 19.3% | 24.5% | 15.8% | 55.1% | 21.6% | 8.93% | 6.64%
27 | O=C1NCC2(CCN(CCc3ccccc3)CC2)O1 | 0.324% | -0.568% | 0.908% | 1.98% | 1.24% | 0.472% | -0.511% | -1.95% | 0.357% | 0.871%
28 | CC1Cc2ccccc2N1NC(=O)c1ccc(Cl)c(S(N)(=O)=O)c1 (stereo not given) | -2.32% | 0.265% | -1.54% | -0.538% | 0.759% | 0.259% | -4.15% | -2.59% | -1.16% | -1.46%
29 | O=C(NCCO[N+](=O)[O-])c1cccnc1 | -0.0278% | 2.96% | 1.16% | 1.21% | 0.669% | -4.02% | 46.8% | 0.797% | 1.67% | -0.184%
30 | O=C1[C@@H]2[C@H]3CC[C@H](C3)[C@@H]2C(=O)N1C[C@@H]1CCCC[C@H]1CN1CCN(c2nsc3ccccc23)CC1 | -3.28% | 0.212% | 1.18% | -1.28% | 2.33% | 1.59% | 2.62% | -0.0151% | 0.346% | 2.16%
31 | Cc1cccc(C)c1OCC(C)N (stereo not given) | -3.9% | -0.481% | -1.91% | -1.51% | -0.858% | -1.81% | -4.52% | -0.767% | -2.5% | 0.823%
32 | CCCc1cc(=O)[nH]c(=S)[nH]1 | -0.542% | 1.03% | -0.794% | 1.7% | -0.649% | -0.265% | -0.282% | -1.58% | 0.156% | 1.61%
33 | CN(C)[C@@H](CCOc1cccc2ccccc12)c1ccccc1 | 10.6% | 0.861% | 6% | 3.36% | 5.09% | 0.0424% | 67.5% | 3.4% | -2.24% | 0.415%
34 | CCCNC(C)C(=O)Nc1c(C)csc1C(=O)OC (stereo not given) | 0.453% | 0.894% | 1.5% | -0.444% | 3.43% | 1.44% | 5.64% | 0.331% | 2.98% | -0.525%
35 | O=C(Nc1ccc([N+](=O)[O-])cc1Cl)c1cc(Cl)ccc1O | 43.9% | -2.57% | 24.1% | 2.53% | 4.01% | 5.02% | 7.85% | 16.6% | 3.13% | 61.3%
36 | CC(C)(C)c1nc(-c2cccc(NS(=O)(=O)c3c(F)cccc3F)c2F)c(-c2ccnc(N)n2)s1 | 0.794% | 4.39% | 2.8% | 1.94% | 5.46% | 4.05% | 22.9% | -0.469% | -1.37% | -0.13%
37 | CCN1CCN(C(=O)NC(C(=O)NC2C(=O)N3C(C(=O)O)=C(CSc4nnnn4C)CSC23)c2ccc(O)cc2)C(=O)C1=O (stereo not given) | -4.55% | 0.256% | -3.04% | -2.18% | 0.547% | -2.32% | -1.87% | -3.07% | -2.25% | -0.109%
38 | CN(C)CCCOc1nn(Cc2ccccc2)c2ccccc12 | 13.9% | -2.22% | 24.6% | 5.76% | 18.9% | 14.8% | 40.8% | 18.5% | -1.11% | 0.197%
39 | CCCOc1ccc2[nH]c(NC(=O)OC)nc2c1 | 6.12% | 5.82% | 6.31% | 9.95% | 7.33% | 9.96% | 66.6% | 11.4% | -1.9% | 3.23%
40 | CC(=O)O[C@H]1CC[C@@]2(C)C(=CC[C@@H]3[C@@H]2CC[C@]2(C)C(c4cccnc4)=CC[C@@H]32)C1 | 0.369% | -0.0357% | -0.259% | 0.906% | 2.75% | -0.409% | -1.27% | -0.864% | -0.189% | -0.391%

— the supplement of paper PMC8253809
